Results: a collection of fitness landscapes (doi:10.1016/j.celrep.2020.107928)
The full ranking holds about 81,000 sequences; the median of “one-hybrid fitness for binding parS DNA” is about -0.17, and the highest 2% start at about 0.51. Only a selection was taken, and the highest values are over-represented in it overall.

B1: Caulobacter ParB omega fusion; a variant is named by its letters at X, in order, B8GW30 (parent)
chain: MESVVVGEPGMSEGRRGLGRGLSALLGEVDAAPAQAPGEQLGGSREAPIEILQRNPDQPRRTFREEDLEDLSNSIREKGVLQPILVRPSPDTAGEYQIVAGERAWRAAQRAGLKTVPIMVRELDDLAVLEIGIIENVQRADLNVLEEALSYKVLMEKFERTQENIAQTIGKSXSHVANXMRLLXLPDEVQSYLVSGELTAXHARAIAAAADPVALAKQIIEGGLSVRETEALARKAPNLSAGKSKGGRPPRVKDTDTQALESDLSSVLGLDVSIDHRGSTGTLTITYATLEQLDDLCNRLTRGI

Variants of: B1
Test: one-hybrid fitness for binding parS DNA (scaled: cognate 1, non-cognate 0); higher = stronger binding
Conditions: with parS DNA site
Outline: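 Fitness here means the log change in variant-to-wild-type read ratio between plasmids sequenced before and after selection. That scale was set so cognate equals 1 and non-cognate equals 0. The selection was a bacterial one-hybrid screen of Caulobacter ParB libraries, four specificity codons randomised, in E. coli USO carrying a HIS3 reporter with the site 19 bp from the promoter, grown 48 hours at 37°C on M9-minus-histidine with 0.1 mM IPTG and 5 mM 3-AT.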

Row | Variant | one-hybrid fitness for binding parS DNA
1 | WLFR | ≤ 0.2
2 | ESLF | ≤ 0.2
3 | DFNL | ≤ 0.2
4 | RNAN | 0.301
5 | RNFQ | ≤ 0.2
6 | RNAP | ≤ 0.2
7 | RNAC | 0.754
8 | RNFC | 0.627
9 | RNFM | ≤ 0.2
10 | AKFS | ≤ 0.2
11 | MTSR | ≤ 0.2
12 | VNNR | ≤ 0.2
13 | RRHH | ≤ 0.2
14 | RRHN | 0.689
15 | RRHK | ≤ 0.2
16 | RRHP | ≤ 0.2
17 | RRHD | ≤ 0.2
18 | RRHS | 0.645
19 | LFLC | ≤ 0.2
20 | DLIT | ≤ 0.2
21 | RDNY | ≤ 0.2
22 | TIRM | ≤ 0.2
23 | VENG | ≤ 0.2
24 | NEVT | ≤ 0.2
25 | GRRY | ≤ 0.2

Row | Variant | one-hybrid fitness for binding parS DNA
26 | QQLD | ≤ 0.2
27 | MQRR | ≤ 0.2
28 | PCLL | ≤ 0.2
29 | ARAW | ≤ 0.2
30 | RIKR | ≤ 0.2
31 | RIVQ | ≤ 0.2
32 | RIVM | 0.281
33 | RIVC | 0.942
34 | RIKC | 0.805
35 | RIKQ | ≤ 0.2
36 | MKRV | ≤ 0.2
37 | RFFC | 0.674
38 | NFAC | ≤ 0.2
39 | RFFN | 0.262
40 | RFAN | 0.372
41 | RFAC | 0.91
42 | RFFY | 0.269
43 | WGLC | ≤ 0.2
44 | MPTN | ≤ 0.2
45 | GFLD | ≤ 0.2
46 | EFEC | ≤ 0.2
47 | RQAY | 0.444
48 | RQAG | 1
49 | RQFD | ≤ 0.2
50 | RQFG | 0.917

Row | Variant | one-hybrid fitness for binding parS DNA
51 | RQFN | 0.363
52 | RQAR | ≤ 0.2
53 | WVPR | ≤ 0.2
54 | RQSS | 0.979
55 | RQQD | ≤ 0.2
56 | RQQP | ≤ 0.2
57 | RQSN | 0.438
58 | RQSP | ≤ 0.2
59 | RQWS | 0.959
60 | RQQS | 0.987
61 | RQAP | ≤ 0.2
62 | RQWH | ≤ 0.2
63 | RQAH | ≤ 0.2
64 | RQAS | 0.988
65 | RQWP | ≤ 0.2
66 | KHSR | ≤ 0.2
67 | ICNS | ≤ 0.2
68 | TSSN | ≤ 0.2
69 | FLHK | ≤ 0.2
70 | SFKN | ≤ 0.2
71 | PRKR | ≤ 0.2
72 | NSVS | ≤ 0.2
73 | GRDV | ≤ 0.2
74 | RQFH | ≤ 0.2
75 | RQFP | ≤ 0.2

Row | Variant | one-hybrid fitness for binding parS DNA
76 | RQLS | 1.02
77 | RQLP | ≤ 0.2
78 | RQCH | ≤ 0.2
79 | RQFS | 0.957
80 | RQLN | 0.439
81 | RQCN | 0.416
82 | RQYS | 1
83 | RQYN | 0.393
84 | RQCS | 0.976
85 | RQYP | ≤ 0.2
86 | AMKF | ≤ 0.2
87 | SCQY | ≤ 0.2
88 | YPKA | ≤ 0.2
89 | IKCR | ≤ 0.2
90 | AFFR | ≤ 0.2
91 | MTRW | ≤ 0.2
92 | RQHN | 0.425
93 | RQGS | 0.978
94 | RQRN | 0.451
95 | RQRD | ≤ 0.2
96 | RQRS | 0.918
97 | RQHS | 0.988
98 | RQGP | ≤ 0.2
99 | RQGN | 0.441
100 | RQHP | ≤ 0.2

Row | Variant | one-hybrid fitness for binding parS DNA
101 | KTML | ≤ 0.2
102 | PITI | ≤ 0.2
103 | GSLR | ≤ 0.2
104 | VPIR | ≤ 0.2
105 | RCEG | 0.915
106 | RDEG | ≤ 0.2
107 | RREY | 0.295
108 | RTEG | 0.893
109 | RREK | ≤ 0.2
110 | RHEH | ≤ 0.2
111 | RHEP | ≤ 0.2
112 | RTEF | 0.202
113 | RTEQ | ≤ 0.2
114 | RPEG | ≤ 0.2
115 | RHEG | 0.898
116 | RREG | 0.915
117 | TLIV | ≤ 0.2
118 | SWMS | ≤ 0.2
119 | PFMN | ≤ 0.2
120 | ASAS | ≤ 0.2
121 | TTEV | ≤ 0.2
122 | EKIY | ≤ 0.2
123 | VYPH | ≤ 0.2
124 | PRMG | ≤ 0.2
125 | VNWT | ≤ 0.2

Row | Variant | one-hybrid fitness for binding parS DNA
126 | LVHA | ≤ 0.2
127 | SFKQ | ≤ 0.2
128 | RKEF | ≤ 0.2
129 | RKEG | 0.949
130 | RAEH | ≤ 0.2
131 | RIEI | ≤ 0.2
132 | RMEG | 0.86
133 | RAEG | 0.852
134 | RAEP | ≤ 0.2
135 | RMEL | ≤ 0.2
136 | RIEG | 0.771
137 | RIED | ≤ 0.2
138 | RMEI | ≤ 0.2
139 | RKED | ≤ 0.2
140 | HTCW | ≤ 0.2
141 | CSFT | ≤ 0.2
142 | DPQT | ≤ 0.2
143 | PMYE | ≤ 0.2
144 | ASIR | ≤ 0.2
145 | RSEG | 0.802
146 | RGEG | 0.474
147 | NFEG | ≤ 0.2
148 | RFEG | 0.731
149 | RLEN | 0.4
150 | RLEG | 0.925

Row | Variant | one-hybrid fitness for binding parS DNA
151 | DFEG | ≤ 0.2
152 | REEG | ≤ 0.2
153 | RLED | ≤ 0.2
154 | HYRI | ≤ 0.2
155 | IEVV | ≤ 0.2
156 | YPPA | ≤ 0.2
157 | NRYK | ≤ 0.2
158 | SSLC | ≤ 0.2
159 | PCWL | ≤ 0.2
160 | TTWY | ≤ 0.2
161 | CCRS | ≤ 0.2
162 | RMAG | 1.01
163 | RMFY | 0.492
164 | RMFG | 1
165 | RMFK | ≤ 0.2
166 | RMAD | 0.207
167 | RMAP | 0.205
168 | LSRQ | ≤ 0.2
169 | RFMR | ≤ 0.2
170 | RIIF | ≤ 0.2
171 | RIIC | 0.901
172 | RIPM | ≤ 0.2
173 | RIPC | 0.626
174 | RIPY | 0.232
175 | RIIM | 0.273

Row | Variant | one-hybrid fitness for binding parS DNA
176 | SCFV | ≤ 0.2
177 | QTMW | ≤ 0.2
178 | SRTC | ≤ 0.2
179 | RIGK | ≤ 0.2
180 | RIQP | ≤ 0.2
181 | RIGT | 0.924
182 | RICD | ≤ 0.2
183 | RICK | 0.208
184 | RIWT | 0.83
185 | RIWN | 0.455
186 | RIWF | 0.282
187 | RIQT | 0.886
188 | RIGQ | 0.204
189 | RIQN | 0.449
190 | RICT | 0.853
191 | LPLM | ≤ 0.2
192 | WSVC | ≤ 0.2
193 | AQMM | ≤ 0.2
194 | DELW | ≤ 0.2
195 | QKSV | ≤ 0.2
